From PubChem BioAssay (Tox21)
Where “and” joins values, the source holds several entries; their conditions need not be identical. Equal values may be shown once. Inconclusive results are not listed. Where a call stands in place of a potency, no number is given. Some compounds were tested as several samples or in several runs, with calls that do not always agree. Calls of active or inactive are those of the source. Calls follow the shape of the dose curve; as a rule, active = well fitted curve in the direction sought with a large enough effect in the repeat runs; inconclusive = weak or mixed curves; inactive = no such curve, though single readings can be large; an effect the other way counts as inactive or inconclusive.

System: not listed separately
Assay: Caspase-3/7 induction in HepG2 cells by small molecules, qHTS cell viability counter screen (AID 1346981); also: nearly all actives have a fitted effect of over 30% in size
Conditions: CellTiter-Fluor fluorescence, 17 h; series mostly up to 92.4 µM; activity change, negative = cytotoxicity: at the top concentration
In short: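 Steps: seed 2,000 HepG2 cells per well; incubate 5 hr at 37 C; pin-add compounds in DMSO; incubate 16 hr; add CellTiter-Fluor; after 1 hr at 37 C and 5% CO2, read fluorescence.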
Potency is read from the fitted curve at half-maximal effect.

| Compound | activity change, negative = cytotoxicity | Potency |
| --- | --- | --- |
| CN(C)C(=O)C(c1ccccc1)c1ccccc1 | 2.18% (inactive) | – |
| N#Cc1ccccn1 | – | inactive |
| C=CC(=O)OCCCCCC(C)C | – | inactive |
| O=P1(NCCCl)OCCCN1CCCl (stereo unspecified) | – | inactive |
| Cc1cccc(C)c1N | 1.25% (inactive) | – |
| COS(=O)(=O)OC | – | inactive |
| CCOc1ccc(N)cc1 | -1.27% (inactive) | – |
| CCCOC(=O)c1ccccc1C(=O)OCCC | – | inactive |
| Nc1cc(Cl)cc(Cl)c1 | – | inactive |
| CCCCC(CC)C(=O)Cl (stereo unspecified) | – | inactive |
| CC(C)(C)C(=O)CCl | 9.33% (inactive) | – |
| O=C(O)CCCc1ccc(N(CCCl)CCCl)cc1 | – | 54.7 µM (active) and inactive |
| OCc1ccco1 | – | inactive |
| COc1cc(-c2ccc(N)c(OC)c2)ccc1N | – | inactive and 46.3 µM (active) |
| Cc1ccc(N=C=O)cc1N=C=O | – | inactive |
| ClC(Cl)c1ccccc1 | – | inactive |
| N#CN=C(N)N | – | inactive |
| Cl/C=C/Cl | – | inactive |
| CC(C)c1cccc(C(C)C)c1O | – | inactive |
| Cc1ccc(O)c(C)c1 | – | inactive |
| CC(C)CCCCCCOC(=O)c1ccccc1C(=O)OCCCCCCC(C)C | – | inactive |
| OCCCCO | – | inactive |
| CNC(=O)O/N=C/C(C)(C)SC | – | inactive |
| N#Cc1cccc(C#N)c1 | – | inactive |
| FC(F)(F)c1ccc(Cl)cc1 | – | inactive |
| CCOC(=O)CC(SP(=O)(OC)OC)C(=O)OCC (stereo unspecified) | – | inactive |
| O=C(O)C(Br)Br | – | inactive |
| CCOP(=S)(OCC)Oc1ccc([N+](=O)[O-])cc1 | – | inactive |
| Cc1cccc(C)c1NC(=O)CN1CCCC1=O | – | inactive |
| CN(C)C(=O)Cl | – | inactive |

Target: Nuclear receptor subfamily 1 group I member 2 (Homo sapiens) (UniProt O75469)
Assay: Human pregnane X receptor (PXR) small molecule agonists, qHTS assay (AID 1346982); also: nearly all actives have a fitted effect of over 35% in size
Conditions: PXR-Luc HepG2, CYP3A4 luciferase reporter, 24 h; series mostly up to 92.4 µM; activation: at the top concentration
In short: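 Agonist mode qHTS: PXR-Luc HepG2 cells plated 5 hr before DMSO-dissolved compounds were pinned in, cultured 24 hr at 37 C, 5% CO2; ONE-Glo luminescence readout.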

Sequence of Nuclear receptor subfamily 1 group I member 2 (Homo sapiens) (O75469 whole entry, looked up): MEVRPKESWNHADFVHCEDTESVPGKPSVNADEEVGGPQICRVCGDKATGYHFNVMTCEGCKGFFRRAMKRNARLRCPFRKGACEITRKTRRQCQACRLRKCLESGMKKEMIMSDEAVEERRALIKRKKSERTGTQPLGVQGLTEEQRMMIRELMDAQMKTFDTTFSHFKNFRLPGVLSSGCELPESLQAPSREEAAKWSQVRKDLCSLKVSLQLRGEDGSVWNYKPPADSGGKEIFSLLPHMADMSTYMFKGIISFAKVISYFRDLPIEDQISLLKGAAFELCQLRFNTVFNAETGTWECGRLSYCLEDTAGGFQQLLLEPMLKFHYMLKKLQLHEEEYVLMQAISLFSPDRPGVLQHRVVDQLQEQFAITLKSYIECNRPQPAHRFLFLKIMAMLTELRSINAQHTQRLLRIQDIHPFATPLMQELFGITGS

| Compound | Potency | activation |
| --- | --- | --- |
| CN(C)C(=O)C(c1ccccc1)c1ccccc1 | inactive and 19.3 µM (active) | – |
| N#Cc1ccccn1 | inactive | – |
| C=CC(=O)OCCCCCC(C)C | inactive | – |
| Cc1cccc(C)c1N | inactive | – |
| COS(=O)(=O)OC | inactive | – |
| CCOc1ccc(N)cc1 | inactive | – |
| CCCOC(=O)c1ccccc1C(=O)OCCC | inactive | – |
| Nc1cc(Cl)cc(Cl)c1 | inactive | – |
| CCCCC(CC)C(=O)Cl (stereo unspecified) | inactive | – |
| CC(C)(C)C(=O)CCl | inactive | – |
| O=C(O)CCCc1ccc(N(CCCl)CCCl)cc1 | inactive | – |
| OCc1ccco1 | inactive | – |
| Cc1ccc(N=C=O)cc1N=C=O | 60.9 µM (active) and inactive | – |
| ClC(Cl)c1ccccc1 | inactive | – |
| N#CN=C(N)N | inactive | – |
| Cl/C=C/Cl | inactive and 29.6 µM (active) | – |
| Cc1ccc(O)c(C)c1 | – | -5.46% (inactive) |
| CC(C)CCCCCCOC(=O)c1ccccc1C(=O)OCCCCCCC(C)C | inactive | – |
| CNC(=O)O/N=C/C(C)(C)SC | 69.2 µM (active) and inactive | – |
| N#Cc1cccc(C#N)c1 | inactive | – |
| FC(F)(F)c1ccc(Cl)cc1 | inactive | – |
| CCOC(=O)CC(SP(=O)(OC)OC)C(=O)OCC (stereo unspecified) | inactive | – |
| O=C(O)C(Br)Br | inactive | – |
| CCOP(=S)(OCC)Oc1ccc([N+](=O)[O-])cc1 | 49.2 µM (active) | – |
| Cc1cccc(C)c1NC(=O)CN1CCCC1=O | inactive | – |
| CN(C)C(=O)Cl | inactive | – |
